NIH3T3 tox – Cytotoxic Profiling in NIH 3T3 Cell Line of Diverse Libraries Using Quantitative High-Throughput Screening | NIH 3T3 viability, CellTiter-Glo ATP luminescence, 48-72 h | Potency, µM (series often up to 96.7 µM), for inactives: top-dose activity change, negative = cytotoxicity, most hits filed as inhibitors | actives 4.3% (n = 94,000); further: on the % scale 0 is the no-effect control and ±100 the full control effect; nearly all actives have a fitted effect of over 55% in size
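ATP-dependent luminescence (CellTiter-Glo) served as the viability signal for NIH 3T3 cells treated with compound for 48 or 72 hr at 37 °C.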
HEK293 tox – Cytotoxic Profiling in HEK 293 Cell Line of Diverse Libraries Using Quantitative High-Throughput Screening | HEK 293 viability, ATP luminescence (CellTiter-Glo), 48-72 h | Potency, µM (highest dose often 115 µM), inactives show at the top dose activity change, negative = cytotoxicity, actives largely listed as inhibitors | actives 6.6% (n = 94,000) | AID 1345083, 2018; further: on the % scale 0 is the no-effect control and ±100 the full control effect; nearly all actives have a fitted effect of over 60% in size
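Cytotoxicity was scored by loss of ATP-coupled luminescence (CellTiter-Glo) in HEK 293 cells. Compound treatment ran 48 or 72 hr at 37 degree Celsius, 5% CO2, 95% humidity.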
NPR1 antag – Natriuretic polypeptide receptor (hNpr1) antagonism - Primary qHTS; HEK293 hNpr1 GloSensor cGMP, ANP-stimulated luminescence; Potency, µM (top dose mostly 46.3 µM), for inactives: at the top dose activity change, negative = inhibition, most hits filed as inhibitors; actives 1.6% (n = 76,000); calls by dose curve; further: on the % scale 0 is the no-effect control and ±100 the full control effect; nearly all actives have a fitted effect of over 60% in size
Target sequence (P16066 whole entry, looked up): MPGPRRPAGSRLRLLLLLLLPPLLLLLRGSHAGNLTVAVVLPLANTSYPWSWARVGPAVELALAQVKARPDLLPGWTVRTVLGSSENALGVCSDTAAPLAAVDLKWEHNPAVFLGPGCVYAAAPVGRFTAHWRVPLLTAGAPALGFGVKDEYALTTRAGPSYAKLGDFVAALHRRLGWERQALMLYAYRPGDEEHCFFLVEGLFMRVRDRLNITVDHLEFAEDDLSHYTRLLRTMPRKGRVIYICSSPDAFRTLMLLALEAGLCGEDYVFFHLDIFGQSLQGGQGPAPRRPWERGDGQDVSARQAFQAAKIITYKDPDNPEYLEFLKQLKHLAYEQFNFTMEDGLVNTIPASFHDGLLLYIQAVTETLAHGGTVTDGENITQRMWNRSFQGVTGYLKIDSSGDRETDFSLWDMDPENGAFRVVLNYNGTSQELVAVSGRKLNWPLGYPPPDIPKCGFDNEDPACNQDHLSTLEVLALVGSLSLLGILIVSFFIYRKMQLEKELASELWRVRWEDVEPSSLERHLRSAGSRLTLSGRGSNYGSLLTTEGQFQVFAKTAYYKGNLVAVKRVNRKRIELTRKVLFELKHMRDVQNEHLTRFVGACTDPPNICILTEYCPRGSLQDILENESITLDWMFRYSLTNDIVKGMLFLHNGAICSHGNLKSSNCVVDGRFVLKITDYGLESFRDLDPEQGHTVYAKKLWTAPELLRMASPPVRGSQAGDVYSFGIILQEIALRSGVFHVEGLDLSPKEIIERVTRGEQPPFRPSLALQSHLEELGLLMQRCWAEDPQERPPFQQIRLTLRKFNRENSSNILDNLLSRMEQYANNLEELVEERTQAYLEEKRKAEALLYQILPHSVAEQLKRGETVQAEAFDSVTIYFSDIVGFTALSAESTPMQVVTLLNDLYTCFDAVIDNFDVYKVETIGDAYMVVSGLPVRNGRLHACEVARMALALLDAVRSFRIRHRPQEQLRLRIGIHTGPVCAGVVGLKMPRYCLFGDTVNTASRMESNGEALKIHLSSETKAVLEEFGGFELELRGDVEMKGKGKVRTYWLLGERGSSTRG
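Compound pre-incubated 30 min at room temperature on GloSensor-loaded HEK293 cells stably carrying hNpr1 and the pGS-40F cGMP biosensor. Stimulation uses hNppA at 0.1 nM final; luminescence is taken at baseline and 20 min post-agonist.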
FLuc inh – Firefly luciferase inhibition profiling of diverse chemical library using quantitative high-throughput screening. actives 2.5% (n = 76,000). Potency, µM (highest dose often 115 µM), usual class: inhibitors. AID 1347043, 2019. purified P. pyralis luciferase, luminescence, biochemical. Luciferin 4-monooxygenase (Photinus pyralis), P08659; further: on the % scale 0 is the no-effect control and ±100 the full control effect; nearly all actives have a fitted effect of over 65% in size
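Purified P. pyralis luciferase (10nM final) in 50mM Tris acetate pH 7.5, 10mM Mg acetate, 0.01% Tween-20, 0.05% BSA with 10uM D-luciferin and 10uM ATP. Compounds titrated qHTS. Luminescence imaged on CCD.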
NPR1 antag cnf – Natriuretic polypeptide receptor (hNpr1) antagonism - Confirmation | shares compounds with NPR1 antag | actives 76% (n = 1,400) | HEK293 hNpr1 cGMP GloSensor luminescence, ANP-stimulated | Potency, µM (highest dose often 57.6 µM), without a hit: at the highest dose activity change, negative = inhibition, hits mostly inhibitors; calls by dose curve; further: nearly all actives have a fitted effect of over 70% in size
NPR2 antag – Natriuretic polypeptide receptor (hNpr2) antagonism - Subtype selectivity assay; shares compounds with NPR1 antag; HEK293 hNpr2 GloSensor cGMP luminescence, CNP-stimulated; Potency, µM (titrated, usually from 57.6 µM), without a hit: top-dose activity change, negative = inhibition, hits mostly inhibitors; actives 67% (n = 1,400); AID 1347046, 2019; calls by dose curve; further: nearly all actives have a fitted effect of over 70% in size
FLuc counter – Natriuretic polypeptide receptor (hNpr1) antagonism - Confirmation firefly luciferase (FLuc) inhibition counterscreen; shares compounds with NPR1 antag; actives 0.7% (n = 1,400); AID 1347047, 2019; Potency, µM (top dose mostly 57.6 µM), inactives show top-dose activity change, negative = inhibition, most hits filed as inhibitors; purified FLuc enzyme, luminescence, Km substrate; further: 0% is about no effect
GloSensor ctrl – Natriuretic polypeptide receptor (hNpr1) antagonism - Counterscreen GloSensor control cell line | shares compounds with NPR1 antag | HEK293 GloSensor cGMP, SNP-stimulated, luminescence | Potency, µM (top dose mostly 57.6 µM), inactives show top-dose activity change, negative = inhibition, actives largely listed as inhibitors | actives 69% (n = 1,400) | AID 1347051, 2019; calls by dose curve; further: on the % scale 0 is the no-effect control and ±100 the full control effect; nearly all actives have a fitted effect of over 70% in size
* hit, by the source's call; i = inactive; ? = inconclusive; nt = no result given; [ ] = remark or other dose. Shown are actives, neighbours in structure and some others; about 11% of the full set was active somewhere. Unless noted, the call rests on the fitted dose curve; in most records, active means well fitted curve in the direction sought with a large enough effect; inconclusive means small, poorly fitted or top-dose-only effect, or another doubt; inactive means no such curve, though single readings can be large; an effect the other way counts as inactive or inconclusive. Potency means the concentration at half of the fitted maximal effect.

SMILES	NIH3T3 tox	HEK293 tox	NPR1 antag	FLuc inh	NPR1 antag cnf	NPR2 antag	FLuc counter	GloSensor ctrl
CCNC(=O)N1CCC(Cc2ccc(C(=O)NCCc3c[nH]c4ccccc34)cc2)CC1	18µM*	25µM*	14µM*	i	24µM*	24µM*	-12%	27µM*
COc1ccc(Nc2ccnc(N3CCC(NC(C)=O)CC3)n2)cc1	-20%	-9%	nt	nt	nt	nt	nt	nt
COc1ccc(-c2cc(N3CCN(C(=O)c4ccc(OC)cc4OC)CC3)n[nH]2)cc1	?	?	?	i	27µM*	22µM*	-1%	22µM*
COc1cccc(CC(=O)N2CCN(C(=O)c3nnn4c3COC(c3ccc(C)cc3)C4)CC2)c1 (centres undefined)	-7%	?	?	i	24µM*	?	4%	?
CCCc1ccc2oc(C(=O)N(CC)Cc3ccncc3)c(C)c2c1	?	25µM*	13µM*	i	19µM*	19µM*	-13%	17µM*
Cc1noc(C)c1-c1cc2c(c(-c3cccc(O)c3)c1)C(=O)N(C)C2	-51%[138 µM]	?	-2%[70.6 µM]	i	nt	nt	nt	nt
CC1=C(C(=O)OC(C)C)C(c2ccccc2Cl)N2C(CC(=O)N3CCOCC3)=CSC2=N1 (centres undefined)	-31%	?	14µM*	i	?	?	2%	?
CN(C/C=C/c1ccccc1)c1cc(C2CC(O)C2)nc(N)n1 (centres undefined)	-74%	?	13µM*	i	22µM*	17µM*	1%	24µM*
COC(=O)[C@H](Cc1ccc(OC)cc1)NC(=O)[C@@H]1CN(C(=O)NC(C)C)CCN1C(=O)C1CCCCC1	i	i	3%	i	nt	nt	nt	nt
COc1cccc(S(=O)(=O)N2CCC(n3cnnc3C(C)C)CC2)c1	?	-27%	?	i	?	?	-2%	?
O=C(Nc1ccc(Cl)cc1)c1nc2c(o1)CCN(Cc1cccc(F)c1)CC2	?	?	7.9µM*	i	11µM*	16µM*	-23%[86.2 µM]	11µM*
CC1=C(C(=O)OC(C)C)C(c2ccccc2Cl)N2C(CC(=O)N3CCCC3)=CSC2=N1 (centres undefined)	-14%	?	13µM*	i	24µM*	22µM*	-2%	?
O=C(c1ccccc1Cl)N1CCCC2(C1)Nc1cccnc1NC2=NC1CCCC1 (centres undefined)	i	3%	0%	i	nt	nt	nt	nt
O=C(Cc1c[nH]c2ncc(-c3ccccc3Oc3ccccc3)cc12)N1CCOCC1	?	50µM*	14µM*	i	13µM*	22µM*	-2%[86.2 µM]	13µM*
COc1ccccc1CC(=O)N1CCN(C(=O)c2nnn3c2COC(c2ccc(C)cc2)C3)CC1 (centres undefined)	-33%	?	10µM*	i	19µM*	19µM*	2%	15µM*
NCC1CCCN(Cc2ccc(-c3nc(-c4cccnc4)cc(=O)[nH]3)cc2)C1 (centres undefined)	-11%	?	1%	i	nt	nt	nt	nt
COc1ccc(CN2C(=O)[C@@H]3C[C@@H](CN3Cc3cccs3)Oc3ccccc32)cc1	?	79µM*	?	i	?	?	-20%[86.2 µM]	0%[86.2 µM]
CCC(=O)N1CCCN(S(C)(=O)=O)c2ccccc21	-2%	?	-2%	i	nt	nt	nt	nt
COc1ccc(N2CC3(C2)CN(c2ccccc2)C(=O)O3)cc1OC	-25%[138 µM]	?	-5%[70.6 µM]	i	nt	nt	nt	nt
O=C(c1cccc(Cl)c1)N1CCN(C(=O)c2nnn3c2COC(c2ccc(F)cc2)C3)CC1 (centres undefined)	?	?	13µM*	i	24µM*	24µM*	0%	24µM*
CC(=O)N1CCC(Cc2ccc(C(=O)NCc3cn[nH]c3C)cc2)CC1	-23%	?	4%	i	nt	nt	nt	nt
CCCCNC(=O)c1cccc(-c2cc(N3CCN(C)CC3)nc(N)n2)c1	-8%	?	?	i	?	-28%	1%	?
O=C(c1cc2ccccc2[nH]1)N1CCC2(C1)NC(=O)N(Cc1ccc(F)cc1)C2=O (centres undefined)	?	?	22µM*	i	?	?	-23%	31µM*
CN(Cc1ccccc1)C(=O)[C@H]1C[C@@H](O)[C@H](O)[C@@H]2N=C(Nc3ccc(Cl)cc3)S[C@@H]21	-1%	5%	-2%	i	nt	nt	nt	nt
COc1cccc(-c2noc(CC3CCN(C(=O)c4ccc(OC)cc4C)CC3)n2)c1	?	?	3.5µM*	i	3.4µM*	4.8µM*	2%	2.7µM*
SMILES	NIH3T3 tox	HEK293 tox	NPR1 antag	FLuc inh	NPR1 antag cnf	NPR2 antag	FLuc counter	GloSensor ctrl
CCN1c2cc(C(=O)Nc3ccc(Cl)c(F)c3)ccc2C(=O)N2CCCCCC21 (centres undefined)	?	?	0%	i	nt	nt	nt	nt
CCNc1cc(N2CCC(CCC(=O)N3CCN(c4cccc(OC)c4)CC3)CC2)ncn1	?	35µM*	11µM*	i	17µM*	19µM*	-19%	17µM*
COc1ccccc1Nc1ccnc(N2CCC[C@H]2C(=O)N2CCCC2)n1	-6%	i	nt	nt	nt	nt	nt	nt
COc1cccc(CC(=O)N2CCCN(c3cc(-c4ccc(Br)cc4)[nH]n3)CC2)c1	35µM*	45µM*	11µM*	i	24µM*	24µM*	-1%	22µM*
COCC(=O)NC[C@@H]1C=C(C)[C@H](Cc2nc3ccccc3[nH]2)C[C@H]1C(C)C	?	?	-22%[70.6 µM]	i	nt	nt	nt	nt
CN(C)CC1(O)CCCN(Cc2cccc3ncccc23)C1 (centres undefined)	-10%	-8%	2%	i	nt	nt	nt	nt
Cc1ccc(F)cc1CN1CCOc2cc([S+](=O)([O-])N(C)C)ccc2C1	?	40µM*	35µM*	i	40µM*	40µM*	-2%[86.2 µM]	35µM*

Compound activity (PubChem BioAssay)
